# Compound activity (PubChem)
# Tgondii IFNg – blocks Toxoplasma gondii growth in the presence of IFN-gamma; Toxoplasma gondii growth in IFN-gamma-treated host cells; active compounds read low; activity change, negative = inhibition, % (no concentration beside the values); actives 3.8% (n = 69,000); in the data active = activity change below about -70%, passing the limit was not always enough;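 also: host cells are HeLa cells infected with Toxoplasma gondii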
# Active calls of the source: *; i = inactive; ! = not active in a repeat. Only a selection was taken, and hits are over-represented in it overall.
SMILES,Tgondii IFNg
CC(C)n1ccc(-c2cc(C(=O)N3CCC(N(C)C)CC3)c3ccccn23)n1,-47
Cn1cnc2c(NCc3ccccc3)nc(C3CCN(S(C)(=O)=O)CC3)cc21,-8
C=CC(=O)Nc1cc2c(Nc3ccc(F)c(Cl)c3)ncnc2cc1C#CC(C)(C)N1CCN(C)CC1,-72*
CCOc1cccc(C2c3[nH]c4ccccc4c3CCN2C(=O)COC)c1 (configuration not stated),i
Cc1cc(C)c(CN2CCN(Cc3ncccc3C)CC2)c(-n2cccn2)c1,-26
COc1ccc(C(=O)CSc2nc3scc(C)c3c(=O)[nH]2)cc1,3
Cc1cc(CSc2nc3ccccc3[nH]2)c(C)cc1CSc1nc2ccccc2[nH]1,-96*
Cc1ccccc1-c1cc(N2CCN(C)CC2)ncc1N(C)C(=O)C(C)(C)c1cc(C(F)(F)F)cc(C(F)(F)F)c1,-73*
CC(=O)OCC(=O)[C@H]1CCC2C3CCC4=CC(=O)CC[C@]4(C)C3CC[C@@]21C (some centres not stated),-30
Cc1ccc(CN2C[C@H](OCC3CCOCC3)[C@@H]3COC[C@@H]32)o1,-15
O=C(c1coc(-c2ccccc2)n1)N1CCN(Cc2noc(-c3ccccc3)n2)CC1,-1
CCOCC12CCCOC1CCN(C(=O)c1ccc3c(c1)OCO3)C2 (configuration not stated),-4
COc1ccccc1CN(CCCn1ccnc1)Cc1ccc(F)c(F)c1,-42
Cc1ccc(Cl)cc1NC(=O)Cn1ncc2c(N3CCCCC3)ncnc21,146
Cc1ccc(NC(=O)c2ncn3c(C4CCN(CC5CC5)CC4)ccnc23)c(C)c1,36
Cc1cccc(CN2CCC3(CCC(COCC4CC4)N3C)CC2)n1 (configuration not stated),-85*
Cc1ccc(S(=O)(=O)NCCC(c2ccccc2)c2ccco2)cc1 (configuration not stated),1
Cc1oc(-c2cccc(Cl)c2)nc1CSc1nc2c(c(=O)[nH]1)CN(Cc1ccccc1)CC2,3
COCCN1C(=O)CCC12CCC(NC(=O)c1ccncc1F)CC2 (configuration not stated),-3
CC1CC(N(C(=O)c2ccc3c(c2)OCO3)c2ccccc2)c2ccccc2N1 (configuration not stated),-96*
Fc1ccc(CSc2nc(Nc3ccc(F)cc3)c3ccccc3n2)cc1,-40
CCOc1cc(CCC(=O)N2CCc3[nH]c4c(Cl)cccc4c3C2)on1,40
Cc1nc(-c2cc(C(=O)CCN3CCOCC3)c3ccccn23)cn1C,-34
CCOC(=O)C1CCCN(S(=O)(=O)c2cc(-c3nc(C)c(C)s3)sc2C)C1 (configuration not stated),-2
COc1ccc(NC(=O)CN2CCC3(CC2)N=C(c2ccc(C)c(C)c2)C(=O)N3)cc1,12
SMILES,Tgondii IFNg
C[C@@H]1CN([C@H](C)CO)C(=O)c2cc(NS(=O)(=O)c3cccs3)ccc2O[C@@H](C)CCCCO[C@H]1CN(C)Cc1ccc(Cl)c(Cl)c1,-67
COc1ccc(CNC(=O)Cn2c(=O)cc(-c3nc(C)no3)c3ccccc32)cc1OC,18
COCCC(=O)c1c2c(N3CCN(C)CC3)ncnc2n2ccccc12,-1
CC(=O)Oc1ccc2c(c1)CCC1C2=CCC2(C)C(OC(C)=O)CCC12 (configuration not stated),-92*
C(=N\NC1=NCCN1)/c1c2ccccc2c(/C=N/NC2=NCCN2)c2ccccc12,-75*
Cc1noc(C2CN(c3ncccn3)CCO2)n1 (configuration not stated),8
Cc1cnn(Cc2nc(-c3ccc(NC(=O)c4ccccc4)cc3)oc2C)c1,-38
Cc1cc(C(=O)NCCc2c[nH]c3ccccc23)c2c(=O)n(C)c(=O)n(C)c2n1,37
COc1ccc2c3c(n(C)c2c1)[C@H](CO)N(C(C)=O)CC31CN(S(=O)(=O)c2ccccc2)C1,-42
Cc1ccc(C(=O)Nc2nccnc2C(=O)N2CCC(N3CCCCC3)CC2)cc1,-5
CCOC(=O)c1cnc2ccccc2c1NCCO,13
NS(=O)(=O)c1ccc(NC(=O)CSc2ncn(-c3ccccc3)n2)cc1,5
CCN1c2cc(C)ccc2-n2cccc2C12CCN(C(=O)c1ccccc1OC)CC2,-62
Cc1cccnc1[C@H](C)NC(=O)Cc1cc2c(cc1Cl)OCCO2,-1
Cc1cc(C(F)(F)F)nn1CC(=O)N1CCCC1c1cc(C(C)C)on1 (configuration not stated),2
CN(C)S(=O)(=O)N1CCC2OCCCC2(COc2cccnc2)C1 (configuration not stated),-6
C[C@@H]1CCCCO[C@@H](CN(C)Cc2ccncc2)[C@H](C)CN([C@H](C)CO)C(=O)c2cc(NS(=O)(=O)c3ccc(Cl)cc3)ccc2O1,-105*
CCC(C)[C@H]1O[C@]2(CC[C@@H]1C)C[C@@H]1C[C@@H](C/C=C(\C)[C@@H](OC3C[C@H](OC)C(O[C@H]4C[C@H](OC)[C@@H](O)[C@H](C)O4)[C@H](C)O3)[C@@H](C)/C=C/C=C3\CO[C@@H]4[C@H](O)C(C)=C[C@@H](C(=O)O1)[C@]34O)O2 (some centres not stated),-80*
COc1ncccc1-c1cccc(-c2nnc(C)s2)c1,-94*
CCCC(=O)N1CCc2c([nH]c3ccccc23)C1c1ccccc1 (configuration not stated),259
Cc1cc(C)c2nc(C)cc(C(=O)Nc3ccccc3-c3ccccc3)c2c1,-30
CN1CCN(CCOc2ccc(C(=O)O)cc2)CC1,63
O=C(NCc1cccc(Cl)c1)c1c(O)c2cccnc2n(-c2ccc(F)cc2)c1=O,128
COCCNc1nc(-c2ccc(OC)cc2)nc2ccccc12,-64
Cc1ccc(C(=O)N2CCN(c3nc(C)nc4sc5c(c34)CCCC5)CC2)cc1,-96*
SMILES,Tgondii IFNg
CCn1cc(-c2nnc(SCC(=O)O)n2C2CC2)cn1,9
CCC(CC)C(=O)N1CCCc2c(cnn2-c2ccc(OC)cc2)C1,-97*
COCc1nc(N(C)CCCn2nc(C)cc2C)c2cnn(C)c2n1,4
Cc1ccc(S(=O)(=O)N(C)C[C@H]2OCCCC[C@H](C)Oc3ccc(NC(=O)c4ccncc4)cc3C(=O)N([C@@H](C)CO)C[C@H]2C)cc1,75
COc1cccc(-n2c(=O)c(C(=O)Nc3ccc(F)cc3)c(O)c3cccnc32)c1,99
Cc1nccc(-c2ccc(-c3noc(CN4CCN(C(C)c5ccccc5)CC4)n3)cc2)n1 (configuration not stated),-1
Cc1ccc(OCc2occc2C(=O)N2CCCn3cncc3C2)cc1,-9
CC(=O)c1ccc(N2CCC(C)CC2)c(F)c1,-8
CCc1nnc(NC(=S)NC(=O)c2ccc(-c3ccccc3)cc2)s1,245
CC(=O)OC(C)C1CCC2C3CC[C@H]4CC(=O)CCC4(C)C3CCC12C (some centres not stated),-97*
CCn1ccnc1CN1CCN(c2ncnc3ccccc23)CC1,-47
Cc1ccc(C)c(NC(=O)N2CCC3(CC2)Nc2cc(C)ccc2-n2cccc23)c1,-54
COc1ccc(-c2nn3c(Cn4nnc5ccccc54)nnc3s2)cc1,7
COc1ccc(NC(=O)c2nnn(Cc3nc(-c4ccc(OC(C)C)cc4)oc3C)c2C)c(OC)c1,-38
COC(C)c1ccc(-c2ccc(-c3nnc(C)o3)cc2)cc1 (configuration not stated),157
CCCc1cc(=O)[nH]c(SCc2noc(-c3snnc3C)n2)n1,-19
Clc1ccccc1CSc1nc(NCc2ccccc2)c2ccccc2n1,-49
O=C(c1ccn[nH]1)N1CCC2(CC(=O)N(c3ccc(F)cc3)C2)C1 (configuration not stated),-92*
CCS(=O)(=O)N1CCc2ncnc(-c3cnn(C)c3)c2CC1,3
Cc1c(C(=O)Nc2nccs2)nnn1-c1ccccc1C(F)(F)F,36
CNCCC=C1c2ccccc2C=Cc2ccccc21,16
CCOc1ccc2nc(NC(=O)Cc3ccc(OC)cc3)sc2c1,4
